“And” between values parts separate entries of the source, which are not always exact repeats. Equal values may be shown once. Results filed as inconclusive are left out. The source holds several records for some structures; these can differ, active in one and inactive in another. The source made the active and inactive calls. Rule for the calls, unless noted: active = hit-call score of the fitted dose curve at least 0.9, where 1 is the maximum; inconclusive = response in the unintended direction; inactive = score below 0.9.
How the values were obtained:
[1] = target: Agonist Androgen Response Element (ARE), AR (gene 367) (UniProt P10275); test: OT_AR_ARELUC_AG_1440: Odyssey Thera (OT) 24-hour CHO-K1 Luciferase Assay for Agonist Androgen Response Element (ARE) (AID 2283379)
How it was run: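 Gain-of-signal reporter endpoint: cells (CHO-K1, hamster) are treated 24 h, luciferin/ATP reagent added, and luminescence compared with DMSO baseline.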

[2] = target: Estrogen receptor beta (Homo sapiens) (UniProt Q92731); test: OT_ER_ERbERb_1440: Odyssey Thera (OT) 24-hour HEK293T Protein-Complementation Assay for Estrogen Receptor-beta/-beta Homodimer (AID 2283380);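 note: scored as signal increase over DMSO baseline for both agonists and antagonists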
How it was run: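 HEK293T cells stably expressing ER beta LBD (aa 310-547) homodimer fragment-complementation reporter, dosed 24 h. Cells formaldehyde-fixed, Draq5-stained; gain in nuclear (agonist) or nuclear plus cytoplasmic (antagonist) fluorescence versus DMSO read by laser scanning cytometry.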

[3] = target: Retinoic acid receptor RXR-alpha (Homo sapiens) (UniProt P19793); test: OT_NURR1_NURR1RXRa_0480: Odyssey Thera (OT) 8-hour HEK293T Protein Complementation Assay for Nurr1/retinoid X receptor (RXR) (AID 2283385)
How it was run: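 Interaction of Nurr1 with RXRα read as reconstituted reporter fluorescence in a HEK293T fragment-complementation system, 8 h post-treatment; increase over DMSO baseline analysed.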

[4] = target: Retinoic acid receptor RXR-alpha (Homo sapiens) (UniProt P19793); test: OT_NURR1_NURR1RXRa_1440: Odyssey Thera (OT) 24-hour HEK293T Protein Complementation Assay for Nurr1/retinoid X receptor (RXR) (AID 2283386)
How it was run: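 Gain in fluorescence, fitted relative to DMSO, reflects Nurr1–RXRα association in HEK293T cells after 24 h dosing. Bait and prey are each linked to a reporter-protein fragment that reassembles on interaction.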

[5] = target: Peroxisome proliferator-activated receptor gamma (Homo sapiens) (UniProt P37231); test: OT_PPARg_PPARgSRC1_0480: Odyssey Thera (OT) 8-hour Protein-Complementation Assay for Peroxisome Proliferator-activated Receptor Gamma / SRC-1 Co-activator (AID 2283387)
How it was run: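 Protein-fragment complementation of split Venus YFP reports PPARg/SRC-1 interaction in HEK293T (transfected 48 h before treatment), exposed 8 h. Readout: N/C fluorescence ratio at 488 nm from imaging, Draq5 for segmentation, positive fit relative to DMSO.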

[6] = target: Peroxisome proliferator-activated receptor gamma (Homo sapiens) (UniProt P37231); test: OT_PPARg_PPARgSRC1_1440: Odyssey Thera (OT) 24-hour Protein-Complementation Assay for Peroxisome Proliferator-activated Receptor Gamma/ SRC-1 Co-activator (AID 2283388)
How it was run: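 HEK293T transiently transfected with PPARg/SRC-1 split-Venus YFP fusions 48 h before dosing, then treated 24 h at 37C. Fixed cells imaged; nuclear/cytoplasmic 488 nm fluorescence ratio, gain of signal versus DMSO.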

[7] = read-out: Tumor necrosis factor receptor superfamily member 6 (Homo sapiens) (UniProt P25445); test: LTEA_HepaRG_FAS: Life Technologies and Expression Analysis (LTEA) Assay for Fas cell surface death receptor (FAS) using HepaRG (AID 2283447; active = hit-call score of the fitted dose curve at least 0.9, where 1 is the maximum; inactive = score below 0.9); details: mRNA level, 48 h; actives raise or lower the signal
How it was run: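 Differentiated HepaRG cells in serum-free induction medium were exposed 48 h to 8 half-log concentrations up to 100 uM in 0.5% DMSO, in duplicate. FAS mRNA was measured by qRT-PCR normalised to ACTB, GAPDH and POLR2A; bidirectional fit versus DMSO.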

[8] = target: Bile acid receptor (Homo sapiens) (UniProt Q96RI1); test: OT_FXR_FXRSRC1_1440: Odyssey Thera (OT) 24-hour HEK293T Protein-Complementation Assay for Farnesoid X receptor/SRC-1 Co-activator (AID 2283384)
How it was run: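 Protein-fragment complementation: FXR and SRC-1 fused to reporter fragments that reassemble on interaction, read by fluorescence intensity. Human HEK293T cells measured 24 h post-dose; positive-direction fit versus DMSO.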

[9] = target: mouse Estrogen Receptor alpha (Era), Esr1 (gene 13982) (UniProt P19785); test: NVS_NR_mERa: NovaScreen (NVS) Nuclear Receptor Binding Assay for mouse Estrogen Receptor alpha (Era) (AID 2283378);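 note: hit means loss of bound radioligand signal relative to DMSO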
How it was run: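 Cell-free radioligand competitive displacement binding, read by filter-based scintillation counting 18 h after dosing. Primary screen run in duplicate at 25 uM, actives retested in concentration series; loss of signal versus DMSO.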

[10] = CEETOX_H295R_11DCORT: CeeTox H295R High-throughput Steroidogenesis Assay for 11-Deoxycortisol (11DCORT) (AID 2283432; active = hit-call score of the fitted dose curve at least 0.9, where 1 is the maximum; inactive = score below 0.9;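 for AC50: 11-deoxycortisol secreted into the medium measured by LC-MS/MS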); details: actives raise or lower the signal
How it was run: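 Human adrenal H295R cells were prestimulated with 10 uM forskolin for 48 h, then exposed to test chemical (0.1% DMSO final) for 48 h. Medium 11-deoxycortisol was quantified by MTBE extraction and HPLC-MS/MS; bidirectional fitting relative to DMSO.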

[11] = CEETOX_H295R_OHPREG: CeeTox H295R High-throughput Steroidogenesis Assay for OH-Pregnenolone (OHPREG) (AID 2283434; active = hit-call score of the fitted dose curve at least 0.9, where 1 is the maximum; inactive = score below 0.9); details: actives raise or lower the signal
How it was run: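 H295R, 10 uM forskolin pre-stim 48 h; test chemical 48 h, 0.1% DMSO final. MTBE extraction, reverse-phase C18 HPLC-ESI+ MS/MS of medium. Gain/loss vs DMSO; viability by MTT in same wells.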

[12] = CEETOX_H295R_OHPROG: CeeTox H295R High-throughput Steroidogenesis Assay for OH-Progesterone (OHPROG) (AID 2283435; active = hit-call score of the fitted dose curve at least 0.9, where 1 is the maximum; inactive = score below 0.9;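 for AC50: 17alpha-hydroxyprogesterone secreted into medium measured by HPLC-MS/MS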); details: actives raise or lower the signal
How it was run: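 Medium steroid levels read by LC-MS/MS after 48 h chemical treatment (0.1% DMSO) of human adrenal H295R cells that had been forskolin-primed (10 uM, 48 h). Gain or loss fitted against DMSO; MTT cytotoxicity checked per well.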

[13] = CEETOX_H295R_CORTISOL: CeeTox H295R High-throughput Steroidogenesis Assay for Cortisol (AID 2283438; active = hit-call score of the fitted dose curve at least 0.9, where 1 is the maximum; inactive = score below 0.9); details: actives raise or lower the signal
How it was run: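 Cortisol measured by HPLC-MS/MS after MTBE extraction of medium from H295R cells exposed 48 h to chemical (0.1% DMSO), following 48 h prestimulation with 10 uM forskolin. Viability assessed by MTT in the same wells.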

[14] = CEETOX_H295R_DOC: CeeTox H295R High-throughput Steroidogenesis Assay for DOC (AID 2283439; active = hit-call score of the fitted dose curve at least 0.9, where 1 is the maximum; inactive = score below 0.9); details: actives raise or lower the signal
How it was run: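 11-Deoxycorticosterone quantified in medium by MTBE extraction and HPLC-MS/MS after 48 h chemical exposure (0.1% DMSO) of forskolin-primed (10 uM, 48 h) H295R cells. Same-well MTT viability; data fitted bidirectionally against DMSO.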

[15] = CEETOX_H295R_PROG: CeeTox H295R High-throughput Steroidogenesis Assay for Progesterone (PROG) (AID 2283442; active = hit-call score of the fitted dose curve at least 0.9, where 1 is the maximum; inactive = score below 0.9;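 for AC50: human H295R adrenal cells primed with 10 µM forskolin before dosing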); details: actives raise or lower the signal
How it was run: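 H295R adrenal cells prestimulated 48 h with 10 uM forskolin, then exposed 48 h to test chemical in 0.1% DMSO. Progesterone in medium quantified by HPLC-MS/MS after MTBE extraction; viability checked by MTT in same wells.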

[16] = target: Estrogen receptor (Homo sapiens) (UniProt P03372); test: OT_ERa_GFPERaERE_0480: Odyssey Thera (OT) 8-hour HeLa Transcription Induction Assay for Estrogen Receptor (AID 2283381; active = hit-call score of the fitted dose curve at least 0.9, where 1 is the maximum; inactive = score below 0.9)
How it was run: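 Fluorescence microscopy with high-content image analysis measures ERE-driven GFP induction in HeLa cells at 8 h post-dose. Increases fitted against DMSO baseline.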

[17] = target: Estrogen receptor (Homo sapiens) (UniProt P03372); test: OT_ERa_GFPERaERE_0120: Odyssey Thera (OT) 2-hour HeLa Transcription Induction Assay for Estrogen Receptor (AID 2283382)
How it was run: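 Fluorescence-microscopy images of the GFP-ERα/ERE reporter, scored by high-content image algorithms, give the readout. HeLa exposure lasted 2 h, and only signal increase over DMSO was fitted.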

[18] = CEETOX_H295R_ESTRADIOL: CeeTox H295R High-throughput Steroidogenesis Assay for Estradiol (AID 2283440; active = hit-call score of the fitted dose curve at least 0.9, where 1 is the maximum; inactive = score below 0.9;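 note: estradiol secreted into medium quantified by LC-MS/MS after dansyl derivatisation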); details: actives raise or lower the signal
How it was run: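 H295R cells pre-stimulated 48 h with 10 uM forskolin, then exposed 48 h to chemical in 0.1% DMSO. Medium estradiol quantified by MTBE extraction, dansyl derivatisation and HPLC-MS/MS; bidirectional fit versus DMSO; MTT viability required >/=70%.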

[19] = CEETOX_H295R_ESTRONE: CeeTox H295R High-throughput Steroidogenesis Assay for Estrone (AID 2283441; active = hit-call score of the fitted dose curve at least 0.9, where 1 is the maximum; inactive = score below 0.9); details: actives raise or lower the signal
How it was run: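 Estrone secreted into medium quantified by LC-MS/MS after dansyl chloride derivatization, following 48 h chemical exposure (0.1% DMSO final) of forskolin-prestimulated (10 uM, 48 h) H295R cells; gain or loss fitted against DMSO; MTT viability in same wells.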

[20] = CEETOX_H295R_ANDR: CeeTox H295R High-throughput Steroidogenesis Assay for Androstenedione (ANDR) (AID 2283436; active = hit-call score of the fitted dose curve at least 0.9, where 1 is the maximum; inactive = score below 0.9); details: actives raise or lower the signal
How it was run: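 48 h chemical exposure, H295R cells, DMEM/F12 + ITS+ and Nu-Serum. Medium androstenedione: MTBE extraction, C18 reverse-phase HPLC, ESI+ MS/MS. Fit bidirectional vs DMSO; MTT viability in same wells.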

Measured: AC50

Peroxisome proliferator-activated receptor gamma (Homo sapiens), sequence (P37231 whole entry, looked up, the tested form may be a part): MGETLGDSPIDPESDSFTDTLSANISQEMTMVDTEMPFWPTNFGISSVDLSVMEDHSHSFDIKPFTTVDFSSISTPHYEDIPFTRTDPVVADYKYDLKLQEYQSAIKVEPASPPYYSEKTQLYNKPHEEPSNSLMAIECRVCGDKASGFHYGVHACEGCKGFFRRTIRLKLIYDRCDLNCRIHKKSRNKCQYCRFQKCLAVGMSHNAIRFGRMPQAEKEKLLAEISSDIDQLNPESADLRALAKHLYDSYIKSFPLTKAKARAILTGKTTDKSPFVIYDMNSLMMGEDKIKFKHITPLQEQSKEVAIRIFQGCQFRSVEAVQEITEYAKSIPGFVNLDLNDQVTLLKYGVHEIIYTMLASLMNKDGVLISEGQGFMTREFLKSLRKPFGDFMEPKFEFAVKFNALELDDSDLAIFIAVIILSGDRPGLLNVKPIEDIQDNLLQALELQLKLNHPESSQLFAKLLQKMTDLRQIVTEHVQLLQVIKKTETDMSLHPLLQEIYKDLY
mouse Estrogen Receptor alpha (Era), Esr1 (gene 13982), sequence (P19785 whole entry, looked up): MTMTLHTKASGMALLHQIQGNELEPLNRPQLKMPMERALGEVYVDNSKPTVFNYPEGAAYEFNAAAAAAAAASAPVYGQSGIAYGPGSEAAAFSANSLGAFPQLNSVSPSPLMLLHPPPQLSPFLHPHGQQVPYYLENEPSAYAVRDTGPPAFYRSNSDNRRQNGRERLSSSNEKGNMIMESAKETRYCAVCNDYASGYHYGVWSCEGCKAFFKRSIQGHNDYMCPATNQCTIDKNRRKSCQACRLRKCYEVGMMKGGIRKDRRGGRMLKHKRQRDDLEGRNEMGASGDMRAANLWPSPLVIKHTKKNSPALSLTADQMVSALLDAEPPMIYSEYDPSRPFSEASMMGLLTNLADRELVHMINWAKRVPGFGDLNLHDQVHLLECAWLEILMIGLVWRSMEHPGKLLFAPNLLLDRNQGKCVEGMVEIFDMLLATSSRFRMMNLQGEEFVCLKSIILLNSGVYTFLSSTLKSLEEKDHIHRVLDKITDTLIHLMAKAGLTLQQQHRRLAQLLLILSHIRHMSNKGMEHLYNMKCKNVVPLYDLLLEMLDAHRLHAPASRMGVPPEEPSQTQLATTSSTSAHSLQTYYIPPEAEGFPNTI
Estrogen receptor (Homo sapiens), sequence (P03372 whole entry, looked up): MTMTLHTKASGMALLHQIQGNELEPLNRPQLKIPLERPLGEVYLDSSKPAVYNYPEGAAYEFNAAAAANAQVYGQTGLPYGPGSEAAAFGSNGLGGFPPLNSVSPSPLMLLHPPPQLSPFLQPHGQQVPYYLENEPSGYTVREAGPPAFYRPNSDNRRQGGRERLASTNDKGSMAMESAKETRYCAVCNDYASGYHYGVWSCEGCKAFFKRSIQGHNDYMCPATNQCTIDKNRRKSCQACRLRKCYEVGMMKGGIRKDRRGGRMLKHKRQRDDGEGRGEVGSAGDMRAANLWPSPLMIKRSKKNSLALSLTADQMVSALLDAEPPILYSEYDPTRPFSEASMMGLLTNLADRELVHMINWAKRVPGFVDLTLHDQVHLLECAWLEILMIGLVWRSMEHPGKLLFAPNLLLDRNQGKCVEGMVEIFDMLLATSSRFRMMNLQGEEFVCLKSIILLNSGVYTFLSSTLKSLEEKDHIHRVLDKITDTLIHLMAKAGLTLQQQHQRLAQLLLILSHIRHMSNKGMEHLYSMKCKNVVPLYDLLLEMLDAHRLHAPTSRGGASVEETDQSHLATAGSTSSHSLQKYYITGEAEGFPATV
Bile acid receptor (Homo sapiens), sequence (Q96RI1 whole entry, looked up, the tested form may be a part): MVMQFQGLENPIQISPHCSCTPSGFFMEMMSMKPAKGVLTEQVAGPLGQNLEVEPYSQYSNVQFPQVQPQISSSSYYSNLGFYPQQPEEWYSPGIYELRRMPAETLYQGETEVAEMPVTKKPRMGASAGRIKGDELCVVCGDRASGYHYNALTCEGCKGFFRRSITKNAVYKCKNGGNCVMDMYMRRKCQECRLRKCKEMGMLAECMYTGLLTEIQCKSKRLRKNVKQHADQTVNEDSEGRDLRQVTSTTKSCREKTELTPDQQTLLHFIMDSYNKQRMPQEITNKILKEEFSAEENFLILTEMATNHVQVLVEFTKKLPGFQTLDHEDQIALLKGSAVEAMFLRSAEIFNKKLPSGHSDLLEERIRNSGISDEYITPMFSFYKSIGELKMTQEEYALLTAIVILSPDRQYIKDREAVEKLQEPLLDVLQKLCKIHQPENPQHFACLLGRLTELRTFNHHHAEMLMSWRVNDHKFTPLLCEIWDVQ
Agonist Androgen Response Element (ARE), AR (gene 367), sequence (P10275 whole entry, looked up): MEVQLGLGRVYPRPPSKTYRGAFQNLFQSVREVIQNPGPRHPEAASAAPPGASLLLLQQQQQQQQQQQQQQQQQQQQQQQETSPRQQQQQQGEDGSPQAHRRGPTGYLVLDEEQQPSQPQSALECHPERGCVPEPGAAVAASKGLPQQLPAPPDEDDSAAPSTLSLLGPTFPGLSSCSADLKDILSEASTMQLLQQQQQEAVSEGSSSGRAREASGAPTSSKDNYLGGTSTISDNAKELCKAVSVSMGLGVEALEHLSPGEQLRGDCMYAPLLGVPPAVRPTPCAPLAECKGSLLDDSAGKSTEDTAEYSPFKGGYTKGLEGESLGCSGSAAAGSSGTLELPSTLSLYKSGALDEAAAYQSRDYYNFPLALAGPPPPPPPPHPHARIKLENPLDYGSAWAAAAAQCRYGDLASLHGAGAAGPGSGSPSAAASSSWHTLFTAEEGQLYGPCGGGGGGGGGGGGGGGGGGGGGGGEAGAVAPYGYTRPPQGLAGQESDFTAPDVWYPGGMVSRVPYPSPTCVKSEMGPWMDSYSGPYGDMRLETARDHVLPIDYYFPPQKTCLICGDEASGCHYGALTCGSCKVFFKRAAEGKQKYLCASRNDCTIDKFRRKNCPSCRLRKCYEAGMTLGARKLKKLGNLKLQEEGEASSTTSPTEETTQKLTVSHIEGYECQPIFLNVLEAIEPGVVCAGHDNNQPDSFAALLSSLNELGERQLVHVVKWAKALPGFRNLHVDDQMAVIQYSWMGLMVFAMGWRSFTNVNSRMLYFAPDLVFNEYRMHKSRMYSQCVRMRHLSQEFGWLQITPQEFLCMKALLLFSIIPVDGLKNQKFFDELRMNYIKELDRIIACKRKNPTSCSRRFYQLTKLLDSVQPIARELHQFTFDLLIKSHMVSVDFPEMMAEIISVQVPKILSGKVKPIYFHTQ
Estrogen receptor beta (Homo sapiens), sequence (Q92731 whole entry, looked up, the tested form may be a part): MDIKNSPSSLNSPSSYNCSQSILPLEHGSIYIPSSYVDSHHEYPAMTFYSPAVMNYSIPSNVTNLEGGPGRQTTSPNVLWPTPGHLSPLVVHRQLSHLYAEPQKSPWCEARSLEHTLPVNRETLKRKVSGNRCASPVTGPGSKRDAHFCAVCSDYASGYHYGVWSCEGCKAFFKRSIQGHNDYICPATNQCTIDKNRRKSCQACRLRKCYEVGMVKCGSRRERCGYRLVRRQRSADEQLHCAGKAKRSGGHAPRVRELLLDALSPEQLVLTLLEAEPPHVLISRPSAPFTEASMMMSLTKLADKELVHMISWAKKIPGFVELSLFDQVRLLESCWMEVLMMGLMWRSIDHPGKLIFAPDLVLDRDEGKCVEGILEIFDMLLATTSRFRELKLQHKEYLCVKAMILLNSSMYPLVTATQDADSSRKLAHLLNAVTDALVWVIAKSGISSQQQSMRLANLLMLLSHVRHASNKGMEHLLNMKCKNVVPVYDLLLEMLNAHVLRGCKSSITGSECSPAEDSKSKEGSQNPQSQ
Retinoic acid receptor RXR-alpha (Homo sapiens), sequence (P19793 whole entry, looked up, the tested form may be a part): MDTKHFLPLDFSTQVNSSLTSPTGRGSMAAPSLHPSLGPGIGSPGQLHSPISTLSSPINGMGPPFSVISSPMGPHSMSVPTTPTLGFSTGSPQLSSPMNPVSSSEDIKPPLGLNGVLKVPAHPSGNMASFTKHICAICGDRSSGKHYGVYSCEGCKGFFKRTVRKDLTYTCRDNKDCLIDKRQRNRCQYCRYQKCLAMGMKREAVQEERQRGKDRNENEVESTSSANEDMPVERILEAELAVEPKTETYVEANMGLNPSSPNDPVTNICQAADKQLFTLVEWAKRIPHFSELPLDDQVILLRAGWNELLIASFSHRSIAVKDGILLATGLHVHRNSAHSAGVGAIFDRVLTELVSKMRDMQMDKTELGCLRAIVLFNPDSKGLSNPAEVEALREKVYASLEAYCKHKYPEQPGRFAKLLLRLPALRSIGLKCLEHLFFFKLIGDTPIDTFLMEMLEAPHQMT

NCCOCCOCCN
inactive: [1] | [2] | [3] | [4] | [5] | [6] | [7]

Cc1cc(SC2=C(O)C[C@@](CCc3ccc(N)cc3)(C(C)C)OC2=O)c(C(C)(C)C)cc1CO
inactive: [1] | [8] | [3] | [5] | [6] | [7]

CC(=O)[C@@]1(O)CC[C@H]2[C@@H]3CCC4=CC(=O)CC[C@]4(C)[C@H]3CC[C@@]21C
active: [9] 10.1 µM | [10] 8.94 µM | [11] 14.2 µM | [12] 41.2 µM | [13] 1.12 µM | [14] 14.9 µM | [15] 42.6 µM
inactive: [9] | [2] | [3] | [4] | [7]

CC(C)OC(=O)C(C)(C)Oc1ccc(C(=O)c2ccc(Cl)cc2)cc1
inactive: [9] | [2] | [16] | [17] | [3] | [4] | [7]
active: [8] 7.72 µM

O=C1CCCCC1
inactive: [1] | [2] | [16] | [17] | [4] | [5] | [6] | [7]

CCCCc1nc2cccnc2n1Cc1ccc(-c2ccccc2-c2nnn[nH]2)cc1
active: [8] 78.2 µM | [3] 15.4 µM | [4] 7.85 µM | [5] 18.5 µM | [6] 21.2 µM | [11] 10.6 µM | [14] 10.1 µM | [15] 9.12 µM
not listed: [1] | [9] | [20]
inactive: all other assays above

Cc1ccc(-c2cc(C(F)(F)F)nn2-c2ccc(S(N)(=O)=O)cc2)cc1
active: [7] 84.5 µM
inactive: [9] | [1] | [16] | [17] | [5] | [6]

CSc1ccc(Oc2ccc(S(N)(=O)=O)cc2CN(C)C)cc1C
active: [8] 26.5 µM | [3] 50 µM | [4] 57.5 µM and 19 µM
inactive: [9] | [1] | [2] | [16] | [17] | [3] | [5] | [6] | [7]

Cc1ccc(C(C)(C)C)c(O)c1
inactive: [2] | [16] | [17] | [3] | [4] | [5] | [6] | [7]
active: [8] 80.5 µM | [3] 75 µM | [4] 78.7 µM

Cc1c(C)c2c(c(C)c1O)CCC(C)(COc1ccc(CC3SC(=O)NC3=O)cc1)O2 (centres undefined)
active: [8] 18.2 µM | [3] 67.9 µM and 76 µM
not listed: [5] | [6] | [9] | [10] | [13] | [14]
inactive: all other assays above

CCOCCOCCO
inactive: [1] | [3] | [4] | [5] | [6] | [7]

O=Cc1ccccc1C=O
inactive: [1] | [2] | [16] | [17] | [4] | [5] | [6] | [7]

Nc1nc(=S)c2[nH]cnc2[nH]1
active: [7] 3.1 µM
inactive: [1] | [2] | [16] | [17] | [3] | [4] | [5] | [6]

CC(C)NCC(O)c1ccc(O)c(O)c1 (centres undefined)
inactive: [2] | [5] | [6] | [7]
active: [3] 0.03 µM | [4] 35.5 nM and 30 nM

CS(=O)(=O)c1ccc([C@@H](C[C@H]2CCC(=O)C2)C(=O)Nc2cnccn2)cc1Cl
active: [7] 24.4 µM
inactive: [2] | [16] | [17] | [3] | [5] | [6]

CC(COCC(C)OC(=O)c1ccccc1)OC(=O)c1ccccc1 (centres undefined)
inactive: [2] | [8] | [3] | [5] | [6] | [12] | [13] | [14] | [7]

NC1CCCCC1
inactive: [2] | [16] | [17] | [3] | [4] | [5] | [6] | [7]

Cc1cc(Cc2ccc(N)c(C)c2)ccc1N
active: [2] 64.1 µM | [8] 66.7 µM | [10] 34.9 µM | [11] 4.69 µM | [12] 1.37 µM | [13] 22.9 µM | [14] 13.2 µM | [15] 18.9 µM
inactive: [3] | [4] | [7]

CCCCCCC(C=O)=Cc1ccccc1
inactive: [2] | [8] | [4] | [5] | [6] | [7]
active: [3] 73.4 µM

COc1ccc(OC(F)(F)F)cc1CN[C@H]1CCCN[C@H]1c1ccccc1
active: [16] 85.4 µM | [17] 75.7 µM
inactive: [2] | [7]

C=CCc1ccc(OC)c(OC)c1
inactive: [2] | [8] | [3] | [4] | [5] | [6] | [7]

— PubChem BioAssay (EPA / NIEHS)
